Test [1] in a line: CCTE_Padilla_ZF_144hpf_TERATOSCORE: (Legacy) CCTE's 144 Hour Post-fertilization zebrafish Assay Teratoscore, Padilla Lab (AID 2283679; active = hit-call score of the fitted dose curve at least 0.9, where 1 is the maximum; inactive = score below 0.9;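 for AC50: zebrafish embryos with chorions exposed by immersion from 6-8 hpf to 5 dpf with daily renewal; teratogenicity score from eye scoring of death hatching and malformations at 144 hpf; higher score means more developmental defects relative to DMSO baseline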). In outline: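 Larvae scored by eye at 144 hpf for death, hatching and malformations after a day in clean Hanks'. Before that, daily-renewed exposure at 80 uM (0.4% DMSO, 26C) from roughly 6-8 hpf through 5 dpf, 4 embryos per chemical.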
The nature of test [2]: CLD_ACTIN_6hr: CellzDirect (CLD) Gene Expression Assay for Baseline Control (Actin) at 6 hours (AID 2283676).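 Note: active means increased actin mRNA relative to DMSO vehicle.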 The essentials: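 Baseline actin transcript level measured by qNPA (S1 nuclease protection, chemiluminescence) in human hepatocyte cultures 6 h after chemical exposure; 0.2% DMSO vehicle as reference, cytotoxicity noted from morphology.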
Read-out in test [3]: Cytochrome P450 2B6 (Homo sapiens) (UniProt P20813)
In words: CLD_CYP2B6_6hr: CellzDirect (CLD) Gene Expression Assay for xenobiotic metabolism (CYP2B6) at 6 hours (AID 2283677).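 Note: actives raise CYP2B6 transcript above DMSO baseline so AC50 marks an inducer.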 In outline: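 CYP2B6 transcript levels, read by chemiluminescent qNPA, were fitted for increase versus DMSO baseline; cultured human liver hepatocytes from two donor preparations were harvested 6 h after exposure to test chemicals at multiple concentrations.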

Read-out in test [4]: Cytochrome P450 2C19 (Homo sapiens) (UniProt P33261)
Description: CLD_CYP2C19_6hr: CellzDirect (CLD) Gene Expression Assay for xenobiotic metabolism (CYP2C19) at 6 hours (AID 2283678). In outline: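 CYP2C19 transcript induction was quantified by quantitative nuclease protection assay with chemiluminescent read-out, 6 h after dosing. Cells were primary human hepatocytes from two donor preparations, given fresh dosing solutions daily in 0.2% DMSO vehicle. Activity was relative to DMSO.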

Read-out in test [5]: Cytochrome P450 3A4 (Homo sapiens) (UniProt P08684)
In words: CLD_CYP3A4_6hr: CellzDirect (CLD) Gene Expression Assay for xenobiotic metabolism (CYP3A4) at 6 hours (AID 2283680). In outline: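 CYP3A4 mRNA induction, 6 h after dosing of cultured primary human hepatocytes from two donors, read by quantitative nuclease protection (qNPA, chemiluminescence). Vehicle 0.2% DMSO as baseline; morphology-based cytotoxicity annotated yes/no.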

Read-out in test [6]: Glyceraldehyde-3-phosphate dehydrogenase (Homo sapiens) (UniProt P04406)
In words: CLD_GAPDH_6hr: CellzDirect (CLD) Gene Expression Assay for Baseline Control (Glyceraldehyde 3-phosphate dehydrogenase) at 6 hours (AID 2283681).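 Note: active means increased signal relative to DMSO vehicle.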 The essentials:
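GAPDH baseline-control readout from qNPA (S1 nuclease digestion, probe hybridization, chemiluminescence) in lysates of cultured human hepatocytes harvested 6 h post-dosing. Chemicals tested at multiple concentrations versus 0.2% DMSO vehicle; microscopy-based cytotoxicity flagged yes/no.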

Read-out in test [7]: HMG-CoA synthase (HMGCS2), HMGCS2 (gene 3158)
In words: CLD_HMGCS2_6hr: CellzDirect (CLD) Gene Expression Assay for HMG-CoA synthase (HMGCS2) at 6 hours (AID 2283682).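 Note: actives raise HMGCS2 transcript above the 0.2% DMSO vehicle baseline.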 In outline: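 HMGCS2 transcript induction read by quantitative nuclease protection with chemiluminescence, 6 h after dosing of primary human hepatocytes. Baseline was 0.2% DMSO vehicle; phase-contrast morphology gave a yes/no cytotoxicity annotation.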

Read-out in test [8]: xenobiotic metabolism (CYP1A2), CYP1A2 (gene 1544)
Description: CLD_CYP1A2_24hr: CellzDirect (CLD) Gene Expression Assay for xenobiotic metabolism (CYP1A2) at 24 hours (AID 2283683). In outline:
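CYP1A2 mRNA induction measured by quantitative nuclease protection (chemiluminescent) in human primary hepatocytes 24 h after multi-concentration chemical dosing with daily fresh solutions. DMSO (0.2%) baseline; positive-direction fitting; morphology-based cytotoxicity noted.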

Read-out in test [9]: ABC Transporter (ABCB1), ABCB1 (gene 5243)
Description: CLD_ABCB1_24hr: CellzDirect (CLD) Gene Expression Assay for ABC Transporter (ABCB1) at 24 hours (AID 2283684). The essentials: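 ABCB1 mRNA induction versus 0.2% DMSO vehicle was read by qNPA chemiluminescence at 24 h. Cultured human hepatocytes from two donor preparations received daily fresh dosing, and phase-contrast cytotoxicity calls were annotated alongside the data.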

Read-out in test [10]: Cytochrome P450 2B6 (Homo sapiens) (UniProt P20813)
Description: CLD_CYP2B6_24hr: CellzDirect (CLD) Gene Expression Assay for xenobiotic metabolism (CYP2B6) at 24 hours (AID 2283686). In outline:
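qNPA chemiluminescent measurement of mRNA at 24 hours in human primary hepatocyte cultures from two donor preparations, with daily fresh dosing and 0.2% DMSO vehicle as baseline. Morphology-based cytotoxicity flagged yes/no.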

Read-out in test [11]: Cytochrome P450 2C9 (Homo sapiens) (UniProt P11712)
Description: CLD_CYP2C9_24hr: CellzDirect (CLD) Gene Expression Assay for xenobiotic metabolism (CYP2C9) at 24 hours (AID 2283688). In outline: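 Induction of CYP2C9 mRNA was quantified by quantitative nuclease protection assay (chemiluminescence), gain of signal versus 0.2% DMSO vehicle, 24 h after dosing. Human primary hepatocytes (two donors) received fresh chemical daily at multiple concentrations; morphology-based cytotoxicity flagged yes/no.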

Read-out in test [12]: Cytochrome P450 3A4 (Homo sapiens) (UniProt P08684)
In words: CLD_CYP3A4_24hr: CellzDirect (CLD) Gene Expression Assay for xenobiotic metabolism (CYP3A4) at 24 hours (AID 2283689). In outline:
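CYP3A4 mRNA induction read by quantitative nuclease protection (chemiluminescence) 24 hr after dosing. Cultured human hepatocytes (two donor preparations) treated daily, vehicle 0.2% DMSO; phase-contrast morphology annotates cytotoxicity.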

Read-out in test [13]: Glyceraldehyde-3-phosphate dehydrogenase (Homo sapiens) (UniProt P04406)
Description: CLD_GAPDH_24hr: CellzDirect (CLD) Gene Expression Assay for Baseline Control (Glyceraldehyde 3-phosphate dehydrogenase) at 24 hours (AID 2283692). The essentials: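 GAPDH baseline-control readout: qNPA chemiluminescent mRNA signal in human primary hepatocytes harvested 24 h after daily dosing, normalised to 0.2% DMSO with positive fitting direction; cytotoxicity annotated by phase-contrast morphology.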

Read-out in test [14]: alkyl and aryl transferase (GSTA2), GSTA2 (gene 2939)
Description: CLD_GSTA2_24hr: CellzDirect (CLD) Gene Expression Assay for alkyl and aryl transferase (GSTA2) at 24 hours (AID 2283693). In outline:
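GSTA2 transcript levels were quantified by quantitative nuclease protection assay in primary human hepatocytes 24 h after daily dosing with fresh solutions at multiple concentrations; 0.2% DMSO vehicle as baseline, cytotoxicity flagged morphologically.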

Read-out in test [15]: ABC Transporter (ABCB11), ABCB11 (gene 8647)
In words: CLD_ABCB11_24hr: CellzDirect (CLD) Gene Expression Assay for ABC Transporter (ABCB11) at 24 hours (AID 2283674; active = hit-call score of the fitted dose curve at least 0.9, where 1 is the maximum; inactive = score below 0.9). The essentials:
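ABCB11 transcript was quantified by qNPA chemiluminescence in cultured human liver hepatocytes 24 hours after dosing. Fresh dosing solutions were applied on consecutive days, against a 0.2% DMSO vehicle. Cytotoxicity was noted by phase-contrast morphology.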

Read-out in test [16]: ABC Transporter (ABCB11), ABCB11 (gene 8647)
In words: CLD_ABCB11_6hr: CellzDirect (CLD) Gene Expression Assay for ABC Transporter (ABCB11) at 6 hours (AID 2283675).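 Note: hits raise ABCB11 mRNA level so AC50 marks induction.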 The essentials: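 Read-out was ABCB11 mRNA gain of signal by quantitative nuclease protection assay, relative to 0.2% DMSO vehicle, 6 h post-dose. Cells were primary human hepatocytes from two donors, treated across multiple concentrations; phase-contrast cytotoxicity noted yes/no.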

Read-out in test [17]: Broad substrate specificity ATP-binding cassette transporter ABCG2 (Homo sapiens) (UniProt Q9UNQ0)
In words: CLD_ABCG2_24hr: CellzDirect (CLD) Gene Expression Assay for ABC Transporter (ABCG2) at 24 hours (AID 2283685). The essentials: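 ABCG2 mRNA induction, read as gain of chemiluminescent signal over 0.2% DMSO, was measured by quantitative nuclease protection at 24 h. Cultured human liver hepatocytes were given fresh dosing solutions of test chemicals at several concentrations each day.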

Read-out in test [18]: Cytochrome P450 2C19 (Homo sapiens) (UniProt P33261)
Description: CLD_CYP2C19_24hr: CellzDirect (CLD) Gene Expression Assay for xenobiotic metabolism (CYP2C19) at 24 hours (AID 2283687).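 Note: activity means mRNA induction above DMSO vehicle baseline.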 In outline: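 CYP2C19 mRNA was quantified by qNPA chemiluminescence after 24 h of daily dosing of cultured human primary hepatocytes from two donors; vehicle was 0.2% DMSO, and increases over DMSO baseline were fitted.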

Read-out in test [19]: organic anion transporter (SLCO1B1), SLCO1B1 (gene 10599)
Description: CLD_SLCO1B1_24hr: CellzDirect (CLD) Gene Expression Assay for organic anion transporter (SLCO1B1) at 24 hours (AID 2283690). The essentials: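 SLCO1B1 mRNA induction read at 24 h by quantitative nuclease protection assay (chemiluminescence), analyzed against DMSO baseline. Human hepatocyte cultures from separate donors received fresh dosing solutions daily; vehicle 0.2% DMSO; cytotoxicity flagged by phase-contrast morphology.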

Read-out in test [20]: HMG-CoA synthase (HMGCS2), HMGCS2 (gene 3158)
Description: CLD_HMGCS2_24hr: CellzDirect (CLD) Gene Expression Assay for HMG-CoA synthase (HMGCS2) at 24 hours (AID 2283691). The essentials:
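qNPA with S1 nuclease digestion and chemiluminescent detection gave HMGCS2 transcript levels, fitted upward against 0.2% DMSO vehicle. Cultured human hepatocytes (two donors) received fresh compound daily and were harvested at 24 h; phase-contrast morphology flagged cytotoxicity.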

Molecules are shown by their SMILES. Inconclusive results are not listed. Active and inactive are the calls of the source. Rule for the calls, unless noted: active = hit-call score of the fitted dose curve at least 0.9, where 1 is the maximum; inconclusive = response in the unintended direction; inactive = score below 0.9.

What is called AC50 is the midpoint of the concentration-response curve, whichever way the signal moves.

Sequence of Glyceraldehyde-3-phosphate dehydrogenase (Homo sapiens) (P04406 whole entry, looked up): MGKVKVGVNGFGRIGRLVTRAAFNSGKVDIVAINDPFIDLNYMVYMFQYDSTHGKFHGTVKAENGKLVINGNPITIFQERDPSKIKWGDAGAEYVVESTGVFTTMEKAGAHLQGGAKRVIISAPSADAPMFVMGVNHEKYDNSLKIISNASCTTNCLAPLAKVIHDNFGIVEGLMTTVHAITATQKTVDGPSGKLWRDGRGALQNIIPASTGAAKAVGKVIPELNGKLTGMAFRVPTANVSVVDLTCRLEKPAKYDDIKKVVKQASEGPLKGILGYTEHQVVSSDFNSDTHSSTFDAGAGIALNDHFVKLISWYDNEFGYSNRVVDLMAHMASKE
Sequence of Cytochrome P450 3A4 (Homo sapiens) (P08684 whole entry, looked up): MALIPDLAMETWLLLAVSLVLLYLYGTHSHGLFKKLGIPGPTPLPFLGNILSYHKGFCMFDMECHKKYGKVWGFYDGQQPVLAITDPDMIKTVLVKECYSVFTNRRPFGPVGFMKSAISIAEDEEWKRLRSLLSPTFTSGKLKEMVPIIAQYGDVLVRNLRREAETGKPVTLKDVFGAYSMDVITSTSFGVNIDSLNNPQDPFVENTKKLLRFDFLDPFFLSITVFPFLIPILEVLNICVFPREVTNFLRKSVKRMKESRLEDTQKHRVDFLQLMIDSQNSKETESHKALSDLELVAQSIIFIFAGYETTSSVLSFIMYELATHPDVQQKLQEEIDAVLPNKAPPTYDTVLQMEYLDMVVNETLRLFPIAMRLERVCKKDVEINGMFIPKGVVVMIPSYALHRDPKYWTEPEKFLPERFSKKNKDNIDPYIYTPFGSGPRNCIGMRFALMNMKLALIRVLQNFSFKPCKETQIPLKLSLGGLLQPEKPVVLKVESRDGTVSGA
Sequence of Cytochrome P450 2C19 (Homo sapiens) (P33261 whole entry, looked up): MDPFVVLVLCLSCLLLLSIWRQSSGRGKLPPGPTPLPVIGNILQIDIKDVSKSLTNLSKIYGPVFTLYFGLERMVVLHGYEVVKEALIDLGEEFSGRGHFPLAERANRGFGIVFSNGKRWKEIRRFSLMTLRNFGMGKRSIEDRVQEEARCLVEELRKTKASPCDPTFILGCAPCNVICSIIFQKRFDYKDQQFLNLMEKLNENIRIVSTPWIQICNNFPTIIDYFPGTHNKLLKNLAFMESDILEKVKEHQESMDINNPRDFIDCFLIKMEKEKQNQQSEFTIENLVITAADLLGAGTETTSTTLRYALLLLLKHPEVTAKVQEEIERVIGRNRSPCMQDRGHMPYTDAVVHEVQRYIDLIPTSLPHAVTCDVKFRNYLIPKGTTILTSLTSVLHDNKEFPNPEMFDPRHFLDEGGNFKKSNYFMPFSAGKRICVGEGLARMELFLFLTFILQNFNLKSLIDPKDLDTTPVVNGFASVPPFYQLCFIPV
Sequence of Broad substrate specificity ATP-binding cassette transporter ABCG2 (Homo sapiens) (Q9UNQ0 whole entry, looked up): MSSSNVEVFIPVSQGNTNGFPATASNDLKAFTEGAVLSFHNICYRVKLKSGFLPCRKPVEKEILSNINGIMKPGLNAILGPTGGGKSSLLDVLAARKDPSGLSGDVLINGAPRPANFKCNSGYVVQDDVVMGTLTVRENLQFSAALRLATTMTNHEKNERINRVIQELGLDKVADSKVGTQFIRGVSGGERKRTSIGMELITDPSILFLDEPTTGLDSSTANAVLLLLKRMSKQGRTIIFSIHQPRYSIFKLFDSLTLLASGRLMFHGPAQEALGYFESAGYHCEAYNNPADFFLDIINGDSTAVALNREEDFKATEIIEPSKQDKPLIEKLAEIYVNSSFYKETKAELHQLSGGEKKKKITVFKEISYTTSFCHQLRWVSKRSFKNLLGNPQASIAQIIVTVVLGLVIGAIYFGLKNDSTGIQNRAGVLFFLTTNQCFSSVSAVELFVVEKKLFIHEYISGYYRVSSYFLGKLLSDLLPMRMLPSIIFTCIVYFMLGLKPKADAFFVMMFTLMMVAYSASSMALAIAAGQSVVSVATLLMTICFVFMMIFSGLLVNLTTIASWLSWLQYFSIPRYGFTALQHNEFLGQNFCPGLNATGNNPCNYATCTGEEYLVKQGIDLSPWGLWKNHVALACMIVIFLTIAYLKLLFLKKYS

For `COc1ccc(O)c(C(C)(C)C)c1`, the half-maximal activity concentration (AC50) in [1] is 57.8 µM (active).
Take `CCNc1nc(NC(C)C)nc(SC)n1`: the call in test [2], in test [4], in test [6], in [7], in [9] and in [11] was inactive. The call in test [13] and in test [14] was inactive. Moreover, the AC50 in [3] is 1 µM (active); in [1], 149 µM (active); in [5] it was 1.79 µM (active); in [8] it was 1.29 µM (active); in test [10], 0.92 µM (active); in test [12] it was 4.22 µM (active).
Consider `CCC(=O)O[C@H]1CC[C@H]2[C@@H]3CCC4=CC(=O)CC[C@]4(C)[C@H]3CC[C@]12C`, for which the half-maximal activity concentration (AC50) in [1] is 79.4 µM (active).
Consider `CCSC(=O)N(CC)C1CCCCC1`, for which the outcome in [15], in test [16], in test [2], in test [4], in test [1] and in [5] was inactive. Further, the result in test [8], in test [9], in test [17], in test [18], in [19] and in test [20] was inactive. Further, the result in test [13] and in test [14] was inactive. Further, the figures for the AC50 in test [3], in test [10] and in test [12] were 3.97 µM (active), 6.17 µM (active) and 0.000663 µM (active), respectively.
For the compound `Oc1c(Cl)c(Cl)c(Cl)c(Cl)c1Cl`, the AC50 in test [1] is 0.806 µM (active).
On to `C[C@]12CCC(=O)C=C1CC[C@@H]1[C@@H]2CC[C@]2(C)C(=O)CC[C@@H]12`, for which the AC50 in test [1] is 31.8 µM (active).
Same read-out and setting: for `O=NN(c1ccccc1)c1ccccc1` the value was 53.4 µM (active); for `NS(=O)(=O)C(F)(F)C(F)(F)C(F)(F)C(F)(F)C(F)(F)C(F)(F)C(F)(F)C(F)(F)F`, 0.45 µM (active); for `C1CC2OC2CC1C1CO1` (stereo not given), 77.8 µM (active).
Take `ClC1=C(Cl)[C@]2(Cl)[C@@H]3[C@H]4C[C@H]([C@@H]5O[C@H]45)[C@@H]3[C@@]1(Cl)C2(Cl)Cl`: in test [1], the half-maximal activity concentration (AC50) is 0.00973 µM (active).
On to `COS(=O)(=O)OC`, for which, in test [1], the result was inactive.
